Bioassay records as filed in PubChem BioAssay.
An excerpt weighted towards active compounds, which were near 6.1% of everything screened.
ALOX15 inhib: inhibitors of human 15-lipoxygenase (ALOX15) | Potency, µM (series often up to 57.1 µM), inactives show at the highest dose activity change, negative = inhibition, most hits filed as inhibitors | actives 1.4% (n = 74,000) | purified 15hLO-1, xylenol orange hydroperoxide absorbance | P16050; further: nearly all actives have a fitted effect of over 55% in size
Target sequence (P16050 whole entry, looked up): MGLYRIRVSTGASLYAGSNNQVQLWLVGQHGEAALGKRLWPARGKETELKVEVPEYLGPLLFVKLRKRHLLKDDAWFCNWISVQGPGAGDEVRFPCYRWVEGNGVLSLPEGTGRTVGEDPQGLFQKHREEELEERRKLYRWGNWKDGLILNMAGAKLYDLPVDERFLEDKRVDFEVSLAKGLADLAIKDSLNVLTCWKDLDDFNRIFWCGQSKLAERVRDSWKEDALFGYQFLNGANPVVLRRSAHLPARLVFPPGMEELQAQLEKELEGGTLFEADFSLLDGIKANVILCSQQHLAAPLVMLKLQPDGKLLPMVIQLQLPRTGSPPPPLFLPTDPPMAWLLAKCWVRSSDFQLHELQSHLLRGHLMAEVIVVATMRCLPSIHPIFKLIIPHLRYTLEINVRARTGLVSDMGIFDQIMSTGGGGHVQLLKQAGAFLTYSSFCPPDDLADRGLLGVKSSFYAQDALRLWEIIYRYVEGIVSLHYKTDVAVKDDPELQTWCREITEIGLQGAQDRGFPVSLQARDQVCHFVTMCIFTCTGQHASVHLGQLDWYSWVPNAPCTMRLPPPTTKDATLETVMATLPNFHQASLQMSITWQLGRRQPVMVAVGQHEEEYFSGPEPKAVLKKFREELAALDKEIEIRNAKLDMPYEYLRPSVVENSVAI
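Inhibition is scored from a chromogenic endpoint. After 15 min enzyme-compound contact, arachidonic acid (50 uM final) reacts 6 min with 40 nM 15hLO-1 at room temperature, then Fe-XO reagent is added for 30 min and absorbance ratio recorded.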
Luciferase inh: inhibitors of firefly luciferase; P08659; Potency, µM (top dose mostly 57.1 µM), inactives show at the top dose activity change, negative = inhibition, actives largely listed as inhibitors; purified firefly luciferase, luminescence, 8 min; actives 2.2% (n = 72,000); further: nearly all actives have a fitted effect of over 40% in size
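Compounds were tested as concentration series (qHTS) against purified P. pyralis luciferase with luciferin and 10 uM ATP in 50 mM imidazole pH 7.2, 50 mM KCl, 7 mM MgCl2, 0.01% Tween 20, 0.05% BSA. Luminescence was read after 8 min at ambient temperature.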
ERK AVP block: blocks ERK signaling stimulated by vasopressin. HEK293-V1b, vasopressin-stimulated pERK AlphaScreen. Potency, µM (doses to about 57.5 µM), for the others: at the highest dose activity, negative = inhibition, usual class: inhibitors. actives 0.99% (n = 72,000). AID 995; further: nearly all actives have a fitted effect of over 55% in size
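V1b-HEK293 cells; cpd 30 min 37C; 25 nM vasopressin 5 min; lyse 10 min; AlphaScreen beads 5 hr RT. Normalized to DMSO basal and 25 nM vasopressin; AC50 by Hill fit.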
Bst PK mod: alters activity of Bacillus stearothermophilus pyruvate kinase. purified pyruvate kinase, luminescence ATP production; ribose 5-phosphate activator present at AC10. Potency, µM. actives 1.2% (n = 51,000); in the data active means potency below about 11 µM; inconclusive means mostly about 12 µM to 25 µM;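 the screen sought inhibitors and activators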;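 further: scaled between full activation by ribose 5 phosphate and full inhibition by luteolin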
Hsp90 Hop PPI: changes Hsp90-Hop TPR2A binding signal, up or down; AlphaScreen TPR2A-His6 binding biotin-Hsp90 C-terminal peptide; Potency, µM (titrated, usually from 57 µM), inactives show top-dose activity change, negative = inhibition; actives 0.44% (n = 71,000); AID 595; active means well fitted curve in either direction with a large enough effect; inconclusive means small, poorly fitted or top-dose-only effect, or another doubt
Tau filament bind: binders of human tau filaments; recombinant tau filaments, thioflavin S fluorescence, 15 h; filaments grown with octadecylsulfate alongside compound; Potency, µM (top dose mostly 57.1 µM), without a hit: top-dose activity change, negative = inhibition; actives 2% (n = 71,000); AID 596;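 further: actives lower thioflavin S fluorescence by blocking filaments or displacing dye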
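Thioflavine S fluorescence (ex 450, em 510 nm) reports filaments formed from 1 uM human tau plus 30 uM ODS over 15 h at 37 C (10 mM HEPES pH 7.4, 100 mM NaCl, 5 mM DTT); compounds displacing dye or blocking filaments lower signal.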
Numbers without * were called inactive; i = inactive; ? = inconclusive; . = no result shown; [ ] = dose if it differs, or a comment. Unless noted, the call rests on the fitted dose curve; in most records, active means well fitted curve in the direction sought with a large enough effect; inconclusive means small, poorly fitted or top-dose-only effect, or another doubt; inactive means no such curve, though single readings can be large; an effect the other way counts as inactive or inconclusive. Unless noted, on the % scale 0 is the no-effect control and ±100 the full control effect; potency means the concentration at half of the fitted maximal effect.

SMILES	ALOX15 inhib	Luciferase inh	ERK AVP block	Bst PK mod	Hsp90 Hop PPI	Tau filament bind
COc1cccc(Cn2c(=O)c(-c3ccc(Cl)cc3)nc3cnc(OC)nc32)c1	-0.3%	-0.2%[11.4 µM]	-19.2%	.	-2.8%	12.6µM*
O=C(Nc1ccon1)c1cc2c(s1)CCCCCC2	?	25.1µM*	6.4%	.	-2.8%	-17.8%
CN(C(=O)c1ccco1)c1nnc(C23CC4CC(CC(C4)C2)C3)s1	?	20µM*	.	.	?	14.1%
CCN(CC)S(=O)(=O)c1cc(C(=O)Nc2ccc(Cl)cn2)ccc1C	-12.9%[11.4 µM]	7.94µM*	?	.	9.1%[11 µM]	3.2%[11.4 µM]
O=C(COc1ccc(Br)cc1CO)Nc1ccc(F)cc1	-18.5%	-1.7%	39.8µM*	.	-1.5%	-0.9%
CCc1cccc(NC(=O)CCc2nc(-c3cccs3)no2)c1	-11.5%	-2.8%	25.1µM*	.	13.6%	-8.1%
Cc1c2cccc(Sc3ccccc3)c2c2c3c(cccc13)[S+](c1ccccc1)C2 (stereo not given)	-1.3%[11.4 µM]	3.2%[11.4 µM]	2.1%[11.5 µM]	.	5.3%[11 µM]	12.5%[11.4 µM]
Cc1cccc(NC(=O)c2cnc3sccn3c2=O)c1	-7.4%	10µM*	.	.	-2.2%	-10.1%
COc1ccccc1N1CCN(S(=O)(=O)c2c(C)ccc3nsnc23)CC1	-8.9%	0.9%	?	2.87*	-14.6%	?
Cc1ccc(N2CCN(S(=O)(=O)c3ccc(F)c(C)c3)CC2)c(C)c1	-15.0%	-1.6%	32.6%	10.7*	?	-10.4%
COCCn1c(=O)c(-c2ccc(F)cc2)nc2cnc(N(C)C)nc21	-14.5%	-0.5%[11.4 µM]	22.4%	.	-3.9%	15.9%
COc1ccccc1CCn1c(=O)c(-c2cccs2)nc2cncnc21	-14.9%	0.6%[11.4 µM]	-23.7%	.	1.5%	-6.1%
COc1ccc(-c2cc(C(F)(F)F)nc(N3CCCCCC3)n2)cc1	-24.6%	2.7%	1.4%	>57	25.1µM*	3.0%
CCSC1=NC(=O)/C(=C2/C=Cc3ccccc3N2CC)S1	-15.4%	-5.7%	25.1µM*	.	?	3.98µM*
Cn1cc(-c2nc3cncnc3n(CCN)c2=O)c2ccccc21	3.7%	-1.0%[11.4 µM]	-14.8%	.	-6.1%	89.9%
N#Cc1cccc(NC(=O)N2CCCC3(CCN(C(=O)c4cccc(F)c4)CC3)C2)c1	0.6%	1.6%[11.4 µM]	-15.1%	.	-4.0%	9.1%
COc1cccc(Cn2c(=O)c(C)nc3cnc(OCc4ccccc4)nc32)c1	-5.4%	1.0%[11.4 µM]	6.3%	.	3.7%	31.6µM*
O=c1cc(-c2ccccc2)oc2ccccc12	-25.1%	.	-14.8%	.	2.3%	-20.0%
CCC1CCCCN1c1nc(-c2ccncc2)nc2ccccc12 (stereo not given)	.	0.2%[25.5 µM]	.	>25.6	.	.
CN1CCN(c2ncc3nc(-c4ccc(Cl)cc4)c(=O)n(Cc4ccc(F)cc4)c3n2)CC1	-4.5%	-1.5%[11.4 µM]	-4.7%	.	0.7%	?
CC(C)CC(=O)Nc1cccc(-c2cn3ccsc3n2)c1	0.5%	15.8µM*	15.8µM*	i	-8.7%	10.9%
COc1ccc(-c2coc3cc(O)ccc3c2=O)cc1	2.8%[25.6 µM]	-13.9%[11.4 µM]	-5.8%	.	0.3%	31.6µM*
CCCN(CCC)c1ncnc2c1cnn2-c1ccc(OC)cc1	-2.7%	15.8µM*	5.8%	?	15.5%	14.1%
CN1CCN(C(=O)c2cc3nc(-c4ccc(F)cc4)cc(C(F)(F)F)n3n2)CC1	0.2%	3.3%	-13.9%	.	-5.5%	?
CCc1ccc(C(=O)COC(=O)CNC(=O)c2ccco2)cc1	?	-6.2%	-1.1%	.	?	-9.6%[11.4 µM]
SMILES	ALOX15 inhib	Luciferase inh	ERK AVP block	Bst PK mod	Hsp90 Hop PPI	Tau filament bind
CCOC(=O)C(C(=O)OCC)c1cc(Br)c2noc3c2c1C(=O)c1ccccc1-3	-18.9%	-19.0%	25.1µM*	>57	?	2µM*
COc1ccc(-c2cc(C(F)(F)F)nc(N3CCN(c4ccccc4)CC3)n2)cc1OC	-12.2%	0.8%	0.3%	>57	-6.0%	7.0%
c1ccc2c(c1)C(=NCC1CCCO1)NC2=NCC1CCCO1 (stereo not given)	0.0%	3.4%	-9.0%	>57	-0.6%	-19.8%
COc1ccccc1-c1ccc2ncnc(NCc3cccnc3)c2c1	-11.1%	0.9%[2.29 µM]	5.9%	.	?	2.5%
COc1cc(C(=O)Nc2ccccn2)cc(OC)c1OC	.	1.1%[25.5 µM]	.	>25.6	.	.
COc1ccc(Oc2ncc3nc(CCc4ccccc4)c(=O)n(CCC#N)c3n2)cc1	1.2%	0.1%[11.4 µM]	-7.8%	.	2.7%	-5.8%
O=C(Cc1ccc(S(=O)(=O)N2CCOCC2)s1)Nc1ccc2c(c1)CCC2	-29.1%	-5.9%	36.2%	>57	-8.8%	-2.6%
O=c1c(-c2ccc(Cl)cc2)nc2cnc(Oc3ccccc3)nc2n1C1CC1	-10.4%	1.0%[11.4 µM]	-9.2%	.	0.5%	12.6µM*
CCCn1c(NCc2ccc3c(c2)OCO3)nc2ccccc21	-6.6%	.	.	.	.	.
